Here are results for 39 compounds from PubChem BioAssay (NCATS).

Where “and” joins values, the source holds several entries; their conditions need not be identical. Equal entries are not always repeated. Results filed as inconclusive are left out. A call without a number means that no potency is given here. Calls of active or inactive are those of the source. Unless noted, how the calls were made is not given here.

Tested on in the first assay: not listed separately
Description: qHTS assay for cell viability of HEK293 cells (AID 743288; active means well fitted cell-killing curve with a large enough effect; further: nearly all actives have a fitted effect of over 50% in size). The settings on record: ATP luminescence (CellTiter-Glo), 18 h, stronger effect = lower value. The method, boiled down: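 Parental HEK293 cells were seeded at 2,000 cells/well, rested at least 5 h at 37 C, then exposed to compounds in DMSO for 18 h at 37 C. Viability was read as ATP-dependent luciferase luminescence after 30 min at room temperature.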
(In qHTS, concentration-response curves come from the screen itself.)
For `Nc1ccc(Cl)c(Cl)c1`, the max response was -1.26% (inactive).

In the case of `CC(=O)[O-].CC(=O)[O-].CC(=O)[O-].[Cr+3]`, the max response was -3.81% (inactive).

`CC(=O)CCC(C)=O`: the max response was -8.83% (inactive).

For `C=CC(=O)OCC(CC)CCCC` (stereo not given), the max response is 1.71% (inactive) and -12.5% (inactive).

Turning to `CC(C#N)CCC#N` (stereo not given), the max response is -7.04% (inactive).

Tested on in another assay: not listed separately
The assay can be described thus: qHTS assay for cell viability of the p53RE-bla HCT-116 cell line (AID 743292; active means well fitted cell-killing curve with a large enough effect; further: nearly all actives have a fitted effect of over 55% in size). Particulars: p53RE-bla HCT-116 viability, ATP luminescence, 16 h; series mostly up to 95 µM. The method in brief: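 ATP-based luminescence, 16 h compound exposure at 37 C, p53RE-bla HCT-116 cells at 4,000/well.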
Take `Oc1cccc(Cl)c1Cl`: the Potency result was “inactive”.

As to `CCC/C=N/O`, the Potency result was “inactive”.

In the case of `Nc1cccc2ccccc12`, the Potency result is “inactive”.

Consider `Cc1cnc[nH]1`, for which the Potency entry was “inactive”.

With `CN(C)N=O`, the Potency entry is “inactive”.

With `COc1c(C(C)(C)C)cc([N+](=O)[O-])c(C)c1[N+](=O)[O-]`, the Potency result is “inactive”.

Consider `C=C(Cl)CCl`, for which the Potency result is “inactive”.

For `ClCCOCOCCCl`, the Potency result was “inactive”.

For `CC12CC1(C)C(=O)N(c1cc(Cl)cc(Cl)c1)C2=O` (stereo not given), the Potency entry is “inactive”.

In the case of `CC(C)(Cl)[N+](=O)[O-]`, the Potency result was “inactive”.

With `Cl/C=C/Cl`, the Potency entry was “inactive”.

Regarding `CCCCOCC1CO1` (stereo not given), the Potency result is “inactive”.

In the case of `O=C(O)c1cccc(Cl)c1`, the Potency result is “inactive”.

With `C1CC2OC2CC1C1CO1` (stereo not given), the Potency result was “inactive”.

Consider `Brc1cccc(-c2ccccc2)c1`, for which the Potency result is “inactive”.

Take `Oc1c(Cl)cccc1Cl`: the Potency entry was “inactive”.

`ClCCOCCCl`: the Potency result was “inactive”.

For `CCNCC`, the Potency entry was “inactive”.

`CC(C)C#N`: the Potency entry was “inactive”.

`Cl/C=C\Cl`: the Potency entry was “inactive”.

In the case of `c1ccc2c(c1)CCNC2`, the Potency result is “inactive”.

As to `CCBr`, the Potency result is “inactive”.

For the compound `O=[N+]([O-])c1ccc(Cl)c(Cl)c1Cl`, the Potency entry was “inactive”.

In the case of `N#CCCC#N`, the Potency result is “inactive”.

Consider `Cc1ccccc1[N+](=O)[O-]`, for which the Potency entry is “inactive”.

Turning to `OCCBr`, the Potency entry is “inactive”.

For `C=CC(=O)OCCN(C)C`, the Potency result is “inactive”.

`CC(C)(C)C(O)(CCc1ccc(Cl)cc1)Cn1cncn1` (stereo not given): the Potency result is “inactive”.

With `N#CCCCCC#N`, the Potency entry was “inactive”.

As to `CN=C=O`, the Potency result is “inactive”.

`c1ccc(C2CO2)cc1` (stereo not given): the Potency result is “inactive”.

With `CCCCCC[N+](=O)[O-]`, the Potency entry is “inactive”.

`OCC(Cl)CCl` (stereo not given): the Potency entry was “inactive”.

For `COc1ccc(C=O)cc1`, the Potency entry was “inactive”.

As to `Nc1ccc(Cl)c(Cl)c1`, the Potency result was “inactive”.

In the case of `CC(=O)[O-].CC(=O)[O-].CC(=O)[O-].[Cr+3]`, the Potency entry was “inactive”.

On to `CC(=O)CCC(C)=O`, for which the Potency result was “inactive”.

Take `C=CC(=O)OCC(CC)CCCC` (stereo not given): the Potency result is “inactive”.

As for `CC(C#N)CCC#N` (stereo not given), the Potency result was “inactive”.

The target in a further assay is Nuclear receptor subfamily 1 group I member 2 (Rattus norvegicus) (UniProt Q9R1A7). The assay can be described thus: qHTS assay for small molecule activators of the rat pregnane X receptor (rPXR) signaling pathway (AID 651751). Particulars: rPXR reporter cells, luciferase (One-Glo), 24 h.
Sequence of Nuclear receptor subfamily 1 group I member 2 (Rattus norvegicus) (Q9R1A7 whole entry, looked up): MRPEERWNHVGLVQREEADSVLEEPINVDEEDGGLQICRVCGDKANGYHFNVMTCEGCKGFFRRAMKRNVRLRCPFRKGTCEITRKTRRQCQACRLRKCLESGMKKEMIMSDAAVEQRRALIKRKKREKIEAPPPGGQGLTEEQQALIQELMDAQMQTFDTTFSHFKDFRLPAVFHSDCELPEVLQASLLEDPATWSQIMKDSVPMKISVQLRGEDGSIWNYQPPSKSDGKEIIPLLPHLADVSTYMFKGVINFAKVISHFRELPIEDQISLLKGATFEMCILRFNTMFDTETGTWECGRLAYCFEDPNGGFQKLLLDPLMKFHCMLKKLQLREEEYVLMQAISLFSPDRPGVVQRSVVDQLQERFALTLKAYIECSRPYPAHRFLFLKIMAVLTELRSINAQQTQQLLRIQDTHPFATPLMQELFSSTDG
As for `Oc1cccc(Cl)c1Cl`, the max response is -2.09% (inactive).

As to `CCC/C=N/O`, the max response is -0.891% (inactive).

In the case of `Cc1cnc[nH]1`, the max response was -5.24% (inactive).

On to `CN(C)N=O`, for which the max response was 2.44% (inactive).

Regarding `COc1c(C(C)(C)C)cc([N+](=O)[O-])c(C)c1[N+](=O)[O-]`, the max response is 5.88% (inactive).

Regarding `C=C(Cl)CCl`, the max response is 1.93% (inactive).

As for `ClCCOCOCCCl`, the max response was 0.986% (inactive).

Regarding `CC12CC1(C)C(=O)N(c1cc(Cl)cc(Cl)c1)C2=O` (stereo not given), the max response is 12.6% (inactive) and 11% (inactive).

Regarding `CC(C)(Cl)[N+](=O)[O-]`, the max response is 2.49% (inactive).

With `Cl/C=C/Cl`, the max response is -3.34% (inactive).

Take `CCCCOCC1CO1` (stereo not given): the max response was 2.3% (inactive).

In the case of `O=C(O)c1cccc(Cl)c1`, the max response is 0.516% (inactive).

Turning to `C1CC2OC2CC1C1CO1` (stereo not given), the max response was -1.19% (inactive) and -4.43% (inactive).

With `Brc1cccc(-c2ccccc2)c1`, the max response is 2.39% (inactive).

Consider `Oc1c(Cl)cccc1Cl`, for which the max response was 5.06% (inactive).

For `ClCCOCCCl`, the max response was -1.5% (inactive).

As to `CCNCC`, the max response is 0.38% (inactive).

As to `CC(C)C#N`, the max response is 3.94% (inactive).

Take `Cl/C=C\Cl`: the max response was 3.59% (inactive).

For `c1ccc2c(c1)CCNC2`, the max response was -0.393% (inactive).

Turning to `CCBr`, the max response was 4.52% (inactive).

`O=[N+]([O-])c1ccc(Cl)c(Cl)c1Cl`: the max response was -4.87% (inactive).

Turning to `N#CCCC#N`, the max response was 2.24% (inactive).

Consider `Cc1ccccc1[N+](=O)[O-]`, for which the max response is -2.44% (inactive).

Take `OCCBr`: the max response is -0.978% (inactive).

Turning to `C=CC(=O)OCCN(C)C`, the max response is 2.48% (inactive).

On to `N#CCCCCC#N`, for which the max response was 9.56% (inactive).

Consider `CN=C=O`, for which the max response was 8.83% (inactive).

Turning to `c1ccc(C2CO2)cc1` (stereo not given), the max response is -1.42% (inactive).

As for `CCCCCC[N+](=O)[O-]`, the max response is 1.74% (inactive).

In the case of `OCC(Cl)CCl` (stereo not given), the max response was 2.56% (inactive).

Regarding `COc1ccc(C=O)cc1`, the max response is 2.55% (inactive).

`Nc1ccc(Cl)c(Cl)c1`: the max response is 0.573% (inactive).

With `CC(=O)CCC(C)=O`, the max response is -1.31% (inactive).

In the case of `C=CC(=O)OCC(CC)CCCC` (stereo not given), the max response is -2.19% (inactive) and -0.52% (inactive).

Regarding `CC(C#N)CCC#N` (stereo not given), the max response was 3.89% (inactive).

Tested on in another assay: not listed separately
The assay can be described thus: qHTS assay for small molecule activators of the human pregnane X receptor (PXR) signaling pathway (AID 720659). Particulars: DPX-2 HepG2 CYP3A4-luciferase, 24 h; series mostly up to 92.3 µM.
With `Oc1cccc(Cl)c1Cl`, the call was inactive.

Regarding `CCC/C=N/O`, the call was inactive.

For `Cc1cnc[nH]1`, the call was inactive.

Take `CN(C)N=O`: the outcome was inactive.

For the compound `COc1c(C(C)(C)C)cc([N+](=O)[O-])c(C)c1[N+](=O)[O-]`, the call was inactive.

For `C=C(Cl)CCl`, the call was inactive.

`ClCCOCOCCCl`: the compound was called inactive.

In the case of `CC(C)(Cl)[N+](=O)[O-]`, the result was inactive.

Take `Cl/C=C/Cl`: the compound was called inactive.

As for `CCCCOCC1CO1` (stereo not given), the compound was called inactive.

`O=C(O)c1cccc(Cl)c1`: the compound was called inactive.

Regarding `C1CC2OC2CC1C1CO1` (stereo not given), the result was inactive.

On to `Brc1cccc(-c2ccccc2)c1`, for which the compound was classed as inactive.

Consider `Oc1c(Cl)cccc1Cl`, for which the compound was called inactive.

For the compound `ClCCOCCCl`, the result was inactive.

With `CCNCC`, the outcome was inactive.

For `CC(C)C#N`, the result was inactive.

`Cl/C=C\Cl`: the outcome was inactive.

With `c1ccc2c(c1)CCNC2`, the outcome was inactive.

In the case of `CCBr`, the outcome was inactive.

Turning to `O=[N+]([O-])c1ccc(Cl)c(Cl)c1Cl`, the compound was called inactive.

`N#CCCC#N`: the result was inactive.

Take `Cc1ccccc1[N+](=O)[O-]`: the outcome was inactive.

With `OCCBr`, the outcome was inactive.

For the compound `C=CC(=O)OCCN(C)C`, the outcome was inactive.

On to `N#CCCCCC#N`, for which the compound was called inactive.

For the compound `CN=C=O`, the compound was classed as inactive.

Take `c1ccc(C2CO2)cc1` (stereo not given): the compound was called inactive.

For the compound `CCCCCC[N+](=O)[O-]`, the compound was called inactive.

As for `OCC(Cl)CCl` (stereo not given), the outcome was inactive.

For the compound `COc1ccc(C=O)cc1`, the outcome was inactive.

Regarding `Nc1ccc(Cl)c(Cl)c1`, the call was inactive.

On to `CC(=O)CCC(C)=O`, for which the call was inactive.

For the compound `C=CC(=O)OCC(CC)CCCC` (stereo not given), the call was inactive.

Consider `CC(C#N)CCC#N` (stereo not given), for which the result was inactive.
